Test results as given in PubChem BioAssay (Tox21).
Records with an inconclusive call do not appear. Active and inactive are the calls of the source. Unless noted, calls come from the whole dose curve.

Columns and labels:
[1] = Nuclear factor erythroid 2-related factor 2/antioxidant responsive element (Nrf2/ARE) small molecule agonists: luciferase reporter gene qHTS assay in human keratinocytes (AID 1919969); note: nearly all actives have a fitted effect of over 35% in size; note: potency is the fitted concentration of half-maximal effect
[2] = target: KiSS-1 receptor (Homo sapiens) (UniProt Q969F8); experiment: Human kisspeptin (KISS1R) small molecule agonists, calcium flux assay in KISS1R-HEK293 cells (AID 1920064; active = well fitted activation curve with a large enough effect in the repeat runs)
Chain of KiSS-1 receptor (Homo sapiens) (Q969F8 whole entry, looked up): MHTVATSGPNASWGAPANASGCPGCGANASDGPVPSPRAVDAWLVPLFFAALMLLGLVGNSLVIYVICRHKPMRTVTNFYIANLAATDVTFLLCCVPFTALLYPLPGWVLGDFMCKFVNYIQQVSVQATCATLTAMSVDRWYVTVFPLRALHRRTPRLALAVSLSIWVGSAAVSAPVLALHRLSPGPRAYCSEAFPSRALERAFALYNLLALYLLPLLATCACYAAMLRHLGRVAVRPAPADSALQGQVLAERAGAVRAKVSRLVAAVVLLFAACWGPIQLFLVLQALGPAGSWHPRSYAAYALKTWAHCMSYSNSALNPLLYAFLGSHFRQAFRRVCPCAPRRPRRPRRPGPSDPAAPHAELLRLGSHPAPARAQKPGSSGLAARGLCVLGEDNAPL
Procedure, shortened: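 Cell line: HEK293, stable human KISS1R. Dye loading 1 h at 37 C after 18 h culture. Read: kinetic fluorescence, 480/540 nm, 3 min at 1 s intervals.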

[3] = G protein-coupled receptor (GPCR) small molecule agonists, calcium flux assay: HEK293 wild type cell line counter screen (AID 1920065)
Procedure, shortened: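 Tox21 10K compounds, 15 concentrations each in triplicate, pin-transferred in DMSO onto dye-loaded cells; kinetic read at 480/540 nm for 3 min, 1 s intervals.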

[4] = p53 small molecule agonists, cell-based qHTS assay with human liver microsomes (AID 1963577);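 note: p53 response element beta-lactamase reporter cells with liver microsomes plus NADPH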
Procedure, shortened: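 HLM-supplemented p53RE-bla reporter assay: 16 h compound exposure at 37 C, microsomes and NADPH each 0.5 mg/mL final, read by fluorescence intensity.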

[5] = p53 small molecule agonists, cell-based qHTS assay with rat liver microsomes (AID 1963578)
Procedure, shortened: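 Quantitative HTS of the Tox21 10K library: p53RE-bla cells, rat liver microsomes plus NADPH at 0.5 mg/mL final each, 16 h at 37 C, beta-lactamase fluorescence detection.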

[6] = p53 small molecule agonists, cell-based qHTS assay with human liver microsomes: qHTS cell viability counter screen (AID 1963579); note: nearly all actives have a fitted effect of over 45% in size
Procedure, shortened: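 Viability of p53RE-bla cells is measured as CellTiter-Glo luminescence following a 16 h, 37 C incubation with compound, liver microsomes from human donors and NADPH.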

[7] = p53 small molecule agonists, cell-based qHTS assay with rat liver microsomes: qHTS cell viability counter screen (AID 1963580); note: nearly all actives have a fitted effect of over 45% in size
Procedure, shortened: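 After the beta-lactamase ratio was read, CellTiter-Glo was added to the same wells and luminescence measured at 30 min; cells had been treated 16 h at 37 C with compounds, rat liver microsomes and NADPH (0.5 mg/mL final each).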

[8] = p53 small molecule agonists, cell-based qHTS assay (AID 1963582; active = well fitted activation curve with a large enough effect in the signal ratio in the repeat runs, not every such curve was filed as active; the % refers to the signal ratio)
Procedure, shortened: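 16 h compound exposure (37 C) of p53 response element–bla cells, preceded by 5 h recovery at 37 C/5% CO2; read-out via LiveBLAzer B/G FRET substrate, 2 h RT, fluorescence intensity.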

[9] = target: 5-hydroxytryptamine receptor 2A (Homo sapiens) (UniProt P28223); experiment: 5-hydroxytryptamine receptor 2A (HTR2A) small molecule antagonists, cell-based qHTS assay (AID 1963586); note: nearly all actives have a fitted effect of over 45% in size; note: potency is the fitted concentration of half-maximal effect
Chain of 5-hydroxytryptamine receptor 2A (Homo sapiens) (P28223 whole entry, looked up): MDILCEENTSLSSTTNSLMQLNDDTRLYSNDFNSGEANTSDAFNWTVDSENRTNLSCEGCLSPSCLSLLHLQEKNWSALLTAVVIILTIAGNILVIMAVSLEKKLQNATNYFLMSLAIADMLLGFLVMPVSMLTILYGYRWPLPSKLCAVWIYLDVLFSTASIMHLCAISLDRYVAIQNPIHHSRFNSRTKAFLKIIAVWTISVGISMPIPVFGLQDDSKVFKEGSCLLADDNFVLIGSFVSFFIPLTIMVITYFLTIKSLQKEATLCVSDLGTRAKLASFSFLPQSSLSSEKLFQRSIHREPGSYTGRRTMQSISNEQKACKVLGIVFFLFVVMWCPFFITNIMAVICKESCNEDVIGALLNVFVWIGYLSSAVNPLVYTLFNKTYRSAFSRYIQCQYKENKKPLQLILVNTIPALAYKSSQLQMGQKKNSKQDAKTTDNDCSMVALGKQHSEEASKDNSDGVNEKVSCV
Procedure, shortened: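 CHO cells stably expressing human HTR2A were plated for 18 h at 37 C, then loaded with calcium dye for 1 h. Compounds were preincubated 5 min at room temperature before DOI (4 nM solution) was added. Kinetic fluorescence was read for 3 min.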

[10] = target: Muscarinic acetylcholine receptor M1 (Homo sapiens) (UniProt P11229); experiment: Cholinergic receptor muscarinic 1 (CHRM1) small molecule agonists, cell-based qHTS assay (AID 1963589); note: nearly all actives have a fitted effect of over 35% in size
Chain of Muscarinic acetylcholine receptor M1 (Homo sapiens) (P11229 whole entry, looked up): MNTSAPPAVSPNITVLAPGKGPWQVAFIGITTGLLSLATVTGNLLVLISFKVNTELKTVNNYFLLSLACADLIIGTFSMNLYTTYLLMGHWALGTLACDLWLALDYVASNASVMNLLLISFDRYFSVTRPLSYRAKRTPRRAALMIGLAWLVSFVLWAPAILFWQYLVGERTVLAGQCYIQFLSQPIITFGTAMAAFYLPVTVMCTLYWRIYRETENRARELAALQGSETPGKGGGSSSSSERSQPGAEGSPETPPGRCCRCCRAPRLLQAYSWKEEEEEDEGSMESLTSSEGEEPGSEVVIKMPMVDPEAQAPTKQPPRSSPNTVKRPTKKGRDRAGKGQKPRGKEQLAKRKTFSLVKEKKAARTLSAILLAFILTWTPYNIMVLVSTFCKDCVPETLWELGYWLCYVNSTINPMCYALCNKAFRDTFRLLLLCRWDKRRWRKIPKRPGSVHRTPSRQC
Procedure, shortened: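 Homogeneous fluorescence calcium flux, agonist mode. Human M1-expressing CHO cells; compound dosed at 15 concentrations, three independent runs; signal sampled every 1 sec.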

[11] = cAMP Responsive Elements (CRE) small molecule agonists, cell-based qHTS assay (AID 1963590)
Procedure, shortened: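 HEK 293T cells stably bearing CRE-bla were plated at 2,000 cells per well and rested 18 h. Compounds, positive controls or DMSO were added for 3 h at 37 C. LiveBLAzer B/G substrate was then loaded for 2 h at room temperature.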

[12] = target: Beta-2 adrenergic receptor (Homo sapiens) (UniProt P07550); experiment: Adrenergic beta2 receptor (ADRB2) small molecule antagonists, cell-based qHTS assay (AID 1963592); note: nearly all actives have a fitted effect of over 50% in size; note: potency is the fitted concentration of half-maximal effect; for activity change, negative = inhibition: series mostly up to about 92 µM
Chain of Beta-2 adrenergic receptor (Homo sapiens) (P07550 whole entry, looked up): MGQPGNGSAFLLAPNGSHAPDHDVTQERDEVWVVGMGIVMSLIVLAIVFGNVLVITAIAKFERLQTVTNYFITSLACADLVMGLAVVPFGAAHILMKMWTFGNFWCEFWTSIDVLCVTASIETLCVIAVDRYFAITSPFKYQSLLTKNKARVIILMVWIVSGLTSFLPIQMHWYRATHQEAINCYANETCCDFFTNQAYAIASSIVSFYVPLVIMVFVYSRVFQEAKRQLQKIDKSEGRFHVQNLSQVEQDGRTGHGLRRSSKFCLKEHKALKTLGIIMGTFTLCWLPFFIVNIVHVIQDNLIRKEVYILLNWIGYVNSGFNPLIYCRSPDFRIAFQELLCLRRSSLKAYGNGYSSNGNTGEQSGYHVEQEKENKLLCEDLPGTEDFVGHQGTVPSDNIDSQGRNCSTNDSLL
Procedure, shortened: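 Assay format: CHO-ADRB2 cells, 18-20hr seeding at 37C/5% CO2, then compound plus 1nM isoproterenol agonist mix for 0.5hr RT. Homogeneous time-resolved fluorescence cAMP detection after 1hr, expressed as 665/615 nm ratio.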

[13] = target: D(2) dopamine receptor (Homo sapiens) (UniProt P14416); experiment: Dopamine D2 receptor (DRD2) small molecule agonists, cell-based qHTS assay (AID 1963594); note: nearly all actives have a fitted effect of over 35% in size
Chain of D(2) dopamine receptor (Homo sapiens) (P14416 whole entry, looked up): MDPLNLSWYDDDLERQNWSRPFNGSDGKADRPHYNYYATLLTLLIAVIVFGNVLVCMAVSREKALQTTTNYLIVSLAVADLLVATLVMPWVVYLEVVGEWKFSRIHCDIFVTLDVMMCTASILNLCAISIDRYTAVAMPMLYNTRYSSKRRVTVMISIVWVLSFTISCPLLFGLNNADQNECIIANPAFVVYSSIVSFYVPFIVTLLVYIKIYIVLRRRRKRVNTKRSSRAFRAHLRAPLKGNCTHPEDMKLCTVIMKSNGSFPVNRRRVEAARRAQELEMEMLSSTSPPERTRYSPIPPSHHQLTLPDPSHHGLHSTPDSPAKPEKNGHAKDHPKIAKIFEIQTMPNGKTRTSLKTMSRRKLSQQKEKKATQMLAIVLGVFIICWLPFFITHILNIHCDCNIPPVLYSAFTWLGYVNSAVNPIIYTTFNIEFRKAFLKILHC
Procedure, shortened: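 HEK293 cells stably expressing human DRD2, pre-treated with PDE inhibitor Ro20-1724 (0.1 mM final) and compound 10 min at room temperature, then stimulated with NKH477 (200nM […]) for 30 min. cAMP read by HTRF (665/620 nm).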

[14] = target: D(2) dopamine receptor (Homo sapiens) (UniProt P14416); experiment: Dopamine D2 receptor (DRD2) small molecule antagonists, cell-based qHTS assay (AID 1963595; active = well fitted inhibition curve with a large enough effect in the signal ratio in the repeat runs, with a control signal flat; the % refers to the signal ratio)
Procedure, shortened: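 Human DRD2 antagonist qHTS measuring cAMP by HTRF. The cells are exposed to compound for 10 min, then to NKH477 (200 nM) and quinpirole (12 nM) for 30 min at RT, with Ro20-1724 (0.1 mM) present throughout.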

[15] = p53 small molecule agonists, cell-based qHTS assay: qHTS cell viability counter screen (AID 1963581); note: nearly all actives have a fitted effect of over 45% in size
Procedure, shortened: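 ATP content measured by luminescence in HCT-116 p53RE-bla cells treated 16 h at 37 C, same wells as the reporter screen.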

[16] = target: 5-hydroxytryptamine receptor 2A (Homo sapiens) (UniProt P28223); experiment: 5-hydroxytryptamine receptor 2A (HTR2A) small molecule agonists, cell-based qHTS assay (AID 1963587); note: nearly all actives have a fitted effect of over 30% in size
Procedure, shortened: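 CHO cells stably expressing human HTR2A, plated 18 h, loaded with calcium dye 1 h at 37 C. Agonist mode: compounds added and intracellular calcium fluorescence recorded kinetically for 2 min at 1 sec intervals.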

[17] = target: Muscarinic acetylcholine receptor M1 (Homo sapiens) (UniProt P11229); experiment: Cholinergic receptor muscarinic 1 (CHRM1) small molecule antagonists, cell-based qHTS assay (AID 1963588); note: nearly all actives have a fitted effect of over 40% in size
Procedure, shortened: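 Compounds were tested at 15 concentrations in three independent runs. Dye-loaded CHRM1-CHO cells were exposed 5 min at room temperature before stimulation by acetylcholine added at 50nM. Intracellular calcium was read kinetically on FDSS for 3 min.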

[18] = target: Beta-2 adrenergic receptor (Homo sapiens) (UniProt P07550); experiment: Adrenergic beta2 receptor (ADRB2) small molecule agonists, cell-based qHTS assay (AID 1963593);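 note: CHO cells stably overexpressing human ADRB2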
Procedure, shortened: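 CHO cells stably over-expressing ADRB2 were plated overnight at 37C, then dosed with compounds plus a stimulation mix containing 100uM IBMX and 25uM Ro-20-1724 for 0.5hr at room temperature. cAMP was measured by HTRF competition, 1hr.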

[19] = cAMP Responsive Elements (CRE) small molecule antagonists, cell-based qHTS assay (AID 1963591; active = well fitted inhibition curve with a large enough effect in the signal ratio in the repeat runs, not every such curve was filed as active; the % refers to the signal ratio)
Procedure, shortened: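 First, CRE-bla HEK293T cells settled 18 h at 37 C. Next, compound and 0.25 uM final NKH477 were applied for 3 h. Last, LiveBLAzer B/G substrate was loaded for 2 h at room temperature.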
% is set by controls: 0 for no effect and ±100 for the full control effect.

CC(Cc1cccc(C(F)(F)F)c1)NCCOC(=O)c1ccccc1 (stereo not given)
inactive: Potency [1] | Potency [2] | Potency [3] | Potency [4] | Potency [5] | Potency [6] | Potency [7] | Potency [8] | Potency [10] | Potency [11] | Potency [13] | Potency [14]
active: Potency [9] 20.5 µM | Potency [12] 29.8 µM

COc1cc2ncnc(Nc3cccc(Cl)c3)c2cc1OC
inactive: activity, positive = activation [1] -25.9% [at 19 µM] | activation [2] 1.01% [at 15.8 µM] | activation [3] -0.385% [at 11.8 µM] | activation [5] -0.041% [at 13.6 µM] | activity change, negative = cytotoxicity [7] -3.32% [at 13.5 µM] | activity change, negative = cytotoxicity [15] -12.1% [at 13.5 µM] | activation [8] -4.37% [at 13.5 µM] | activity, negative = inhibition [9] 2.95% [at 12.7 µM] | activation [16] -3.99% [at 15.9 µM] | activity, negative = inhibition [17] -4.44% [at 12.6 µM] | activity change, negative = inhibition [12] -2.49% [at 19 µM] | activation [13] -4.16% [at 19 µM] | activity change, negative = inhibition [14] -0.58% [at 18.9 µM]

CCCC1C(CC)=CC(CC)=CN1c1ccccc1 (stereo not given)
active: Potency [1] 61.1 µM
inactive: Potency [2] | Potency [3] | Potency [4] | Potency [15] | Potency [9] | Potency [16] | Potency [17] | Potency [10] | Potency [13] | Potency [14]

CCCC(=O)O[C@]1(C(=O)CCl)[C@@H](C)C[C@H]2[C@@H]3CCC4=CC(=O)C=C[C@]4(C)[C@@]3(F)C(=O)C[C@@]21C
inactive: Potency [1] | Potency [3] | Potency [4] | Potency [6] | Potency [7] | Potency [8] | Potency [9] | Potency [16] | Potency [17] | Potency [10] | Potency [12] | Potency [18] | Potency [14]

O=[N+]([O-])C1(Br)COCOC1
inactive: Potency [2] | Potency [3] | Potency [5] | Potency [6] | Potency [7] | Potency [15] | Potency [8] | Potency [9] | Potency [17] | Potency [10] | Potency [11] | Potency [19] | Potency [12] | Potency [18] | Potency [13] | Potency [14]
active: Potency [1] 24.3 µM

C=CC(=O)Nc1cc2c(Nc3ccc(F)c(Cl)c3)ncnc2cc1OCCCN1CCOCC1
inactive: Potency [1] | Potency [2] | Potency [3] | Potency [5] | Potency [6] | Potency [7] | Potency [15] | Potency [8] | Potency [17] | Potency [10] | Potency [12] | Potency [14]
